“And” between values parts separate entries of the source, which are not always exact repeats. Equal entries are not always repeated.
Assay: CREB reporter modulators without forskolin, primary screen, cell-based, PC12, CRE-LacZ reporter, unstimulated (AID 1145)
Settings: no forskolin, luminescence, 4.5 h, higher = more signal, called active from +8 up or from −8 down

z-score, inactive:
C=CCN(CCCCC)C(=O)C(c1cccs1)N(C(=O)/C=C\C(=O)O)c1c(Cl)cccc1CO (centres undefined) 0.605 and -0.212
CC(C)CON=C1C[C@@H](O)[C@@H](O)[C@@H]2[C@@H]3C(=O)N(c4cccc(Oc5ccccc5)c4)C(=O)[C@@H]3CC[C@H]12 -0.292
C=CCN(C(=O)C(c1cccs1)N(C(=O)/C=C\C(=O)O)C(C)(C)CO)c1ccc(OC)cc1 (centres undefined) -0.488 and -0.619
CCCNC(=O)OC[C@H]1O[C@H](CCON=C(C)CCN2CCc3nc(-c4ccccc4)c(-c4ccccc4)cc3C2)C=C[C@@H]1Oc1ccc(OC)cc1 2.49
C=CC[C@@H](O)c1ccc(O)c(F)c1 -0.403 and 0.0632
C=CCN(Cc1ccccc1)C(=O)C(c1cccs1)N(C(=O)/C=C\C(=O)O)c1c(Cl)cccc1CO (centres undefined) -1.44 and 0.191
CC(C)[Si]1(C(C)C)OCc2cc(CCCc3cc4c(c(CCc5ccccc5)n3)[Si](C(C)C)(C(C)C)OC4)nc(CCc3ccccc3)c21 0.731 and 0.469
COC(=O)[C@@]1(Cc2ccc(F)cc2)[C@H]2c3cc(C(=O)N4CCCC4)n(Cc4c(CO)[nH]cc(C)c4=O)c3C[C@H]2CN1C(=O)c1ccccc1 0.762 and 0.962
C=CCN(C(=O)C1N(c2ccc(CCO)cc2)C(=O)C2C(C(=O)O)C3C=CC21O3)c1ccc(OC)cc1 (centres undefined) 0.333 and -1.97

Source: PubChem BioAssay
